Here are results for 10 molecules from PubChem BioAssay (Tox21).

Several values for one entry are separate records, joined by “and”; a condition that tells them apart may be missing. Identical values can stand only once. Inconclusive results are not listed. Some structures have more than one record in an assay (separate samples or runs), and their calls can disagree. Activity calls are given as the source filed them. Unless noted, calls follow the shape of the dose curve; as a rule, active = well fitted curve in the direction sought with a large enough effect in the repeat runs; inconclusive = weak or mixed curves; inactive = no such curve, though single readings can be large; an effect the other way counts as inactive or inconclusive.

Test [1] can be described thus: qHTS assay to identify small molecule antagonists of the estrogen related receptor (ERR) signaling pathway from Tox21 library - cell viability counter screen (AID 1224834). Also: nearly all actives have a fitted effect of over 30% in size. The method in brief:
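Cytotoxicity of test substances is gauged in the same ERR cells used for the antagonist screen, after 17.5 h of compound treatment at 37 C, by CellTiter-Fluor fluorescence measured after 30 min.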
For orientation: qHTS replaces the single test concentration by a dilution series.

Test [2] addresses Luciferin 4-monooxygenase (Photinus pyralis) (UniProt P08659). Briefly: qHTS assay to identify small molecule inhibitors of firefly luciferase (AID 1224835). Also: nearly all actives have a fitted effect of over 25% in size. The method in brief:
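Biochemical qHTS: compounds run as interplate titrations against purified firefly enzyme, with D-luciferin and ATP each at its KM concentration. Light output recorded by CCD imaging.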

Test [3] can be described thus: qHTS assay to identify small molecule antagonists of the constitutive androstane receptor (CAR) signaling pathway - cell viability counter screen (AID 1224837). Also: nearly all actives have a fitted effect of over 45% in size. In a few lines:
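Multiplexed cytotoxicity read-out for the CAR antagonist screen: double-stable HepG2-CYP2B6-hCAR cells co-treated with 50 nM CITCO (final) and compound over 15 concentrations, incubated 23 hr, then assessed by CellTiter-Fluor fluorescence.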

Test [4] has as its target Nuclear receptor subfamily 1 group I member 3 (Homo sapiens) (UniProt Q14994). Briefly: qHTS assay to identify small molecule antagonists of the constitutive androstane receptor (CAR) signaling pathway (AID 1224838). Also: nearly all actives have a fitted effect of over 40% in size. In a few lines: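 Compounds were titrated across 15 concentrations onto HepG2 cells double-stably expressing hCAR and a CYP2B6-2.2kb reporter, together with 50 nM CITCO (final). After 24 h at 37 C, luciferase activity was measured by luminescence.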

Test [5] shares this target. Kind of test: qHTS assay to identify small molecule agonists of the constitutive androstane receptor (CAR) signaling pathway (AID 1224839). Also: nearly all actives have a fitted effect of over 15% in size. Also: potency is read from the fitted curve at half-maximal effect. In a few lines:
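Compounds tested at 15 concentrations on HepG2 cells stably harbouring hCAR and CYP2B6-2.2kb reporter constructs, co-treated with PK11195 (0.75 uM final), 24 h at 37 C; luminescent reporter signal quantified.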

Test [6] can be described thus: qHTS assay to identify small molecule antagonists of the estrogen related receptor signaling pathway with the pleiotropic PPARgamma coactivator (PGC) from Tox21 10K library - cell viability counter screen (AID 1224840; active = well fitted cell-killing curve with a large enough effect in the repeat runs, not every such curve was filed as active; also: nearly all actives have a fitted effect of over 40% in size). The method in brief: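 Step one, plate 2,000 PGC/ERR cells per well; step two, incubate 6 h at 37 C/5% CO2; step three, pin-transfer compounds; step four, incubate 17.5 h; step five, add CellTiter-Fluor and read fluorescence after 30 min.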

The nature of test [7]: qHTS assay to identify small molecule antagonists of the estrogen related receptor signaling pathway with the pleiotropic PPARgamma coactivator (PGC) from Tox21 10K library (AID 1224841; call rule not given here; also: actives are mostly falling curves and most rising ones were filed inactive; nearly all actives have a fitted effect of over 50% in size). In a few lines: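 Antagonism in this quantitative HTS is taken from loss of luciferase signal in PGC/ERR cells. Cells (2,000/well) are treated with compounds in DMSO after a 6 h settling period and read by One-Glo luminescence after 18 h.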

Test [8] in a line: qHTS assay to identify small molecule agonists of the estrogen related receptor signaling pathway with the pleiotropic PPARgamma coactivator (PGC) from Tox21 10K library (AID 1224842). Also: nearly all actives have a fitted effect of over 15% in size. In a few lines:
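PGC/ERR reporter cell line, 2,000 cells per well, incubated 6 h at 37 C before 23 nL compound in DMSO was added. After 18 h at 37 C, One-Glo luminescence read following 30 min at room temperature.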

In test [9] the target is Thyrotropin receptor (Homo sapiens) (UniProt P16473). Briefly: qHTS assay to identify small molecule agonists of the thyroid stimulating hormone receptor (TSHR) signaling pathway (AID 1224843; calls by dose curve; also: nearly all actives have a fitted effect of over 45% in size; also: potency is read from the fitted curve at half-maximal effect). The method in brief:
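Steps: seed 800 TSHR-HEK293 cells per well; add test compound and hold 30 min at ambient temperature; dispense cAMP-d2 then anti-cAMP cryptate; incubate 1 h at ambient; measure fluorescence intensity.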

The nature of test [10]: qHTS assay to identify small molecule agonists of the hypoxia (HIF-1) signaling pathway - cell viability counter screen (AID 1224844; calls by dose curve; also: nearly all actives have a fitted effect of over 50% in size). In a few lines:
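Tox21 10K compounds were added to HRE-bla ME-180 cells (0.5% dialyzed FBS) and incubated 17 hrs at 37C; ATP-based CellTiter-Glo luminescence then reported cell viability in the same wells.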

Test [11] can be described thus: qHTS assay to identify small molecule agonists of H2AX (AID 1224845; active = well fitted activation curve with a large enough effect in the signal ratio in the repeat runs, not every such curve was filed as active; the % refers to the signal ratio). In a few lines: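 Wild-type CHO-K1 cells, plated overnight, exposed 3hr at 37C to 15 concentrations (0.76% DMSO final). Lysed, then HTRF anti-pH2AX (S139) cryptate and anti-H2AX-d2 antibodies, 24 hr room temperature; 665/620 nm emission read.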
The nature of test [12]: qHTS assay to identify small molecule agonists of the hypoxia (HIF-1) signaling pathway (AID 1224846; active = well fitted activation curve with a large enough effect in the signal ratio in the repeat runs, not every such curve was filed as active; the % refers to the signal ratio). In a few lines:
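Steps: seed ME-180 HRE-bla cells (2,000/well, 0.5% dialyzed FBS); incubate 5 hrs at 37C; pin-transfer compounds or DMSO; incubate 17 hrs; add LiveBLAzer B/G substrate CCF4-AM; measure reporter activation by FRET.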

Test [13] in a line: qHTS assay to identify small molecule antagonists of the estrogen related receptor (ERR) signaling pathway from Tox21 library (AID 1224848). Also: nearly all actives have a fitted effect of over 50% in size. The method in brief: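 Luminescent reporter read-out (ONE-Glo) from NTP's ERR cell line after 18 h treatment at 37 C with DMSO-dissolved Tox21 compounds; cells pre-plated 6 h beforehand at 2,000 per well.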
Test [14] in a line: qHTS assay to identify small molecule agonists of the estrogen related receptor (ERR) signaling pathway from Tox21 library (AID 1224849; calls by dose curve; also: nearly all actives have a fitted effect of over 15% in size). The settings on record: ERR reporter cell line, ONE-Glo luciferase, 18 h; at 92.4 µM (top of the series) unless noted. The method in brief: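 Agonist signal is luciferase luminescence from an ERR reporter cell line treated 18 h at 37 C with DMSO-dissolved compounds, read 30 min after ONE-Glo addition at room temperature.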

A short description of test [15]: qHTS RealTime-Glo MT Cell Viability Assay in HepG2 cells - 24 hour (AID 1224867). Also: nearly all actives have a fitted effect of over 50% in size. In a few lines:
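Viability was tracked continuously by NanoLuc luminescence from prosubstrate reduced by living HepG2 cells, at successive time points over 40 h of compound exposure. Cells with reagent were preincubated 5 h at 37 °C before compound addition.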

The nature of test [16]: qHTS RealTime-Glo MT Cell Viability Assay in HEK293 cells - 32 hour (AID 1224868). The method in brief:
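Viability tracked continuously by luminescence as live cells reduce a prosubstrate for NanoLuc; HEK293 cells preincubated 5 h, compound-treated at 37 C, and read at 0, 8, 16, 24, 32 and 40 h.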

The nature of test [17]: A CellTox Green Cytotoxicity Assay to monitor cytotoxicity in HEK293 cells - 0 hour (AID 1224869). Also: nearly all actives have a fitted effect of over 50% in size. The method in brief: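 Cytotoxicity was tracked continuously in HEK293 cells by a DNA-binding dye excluded from viable cells. Compounds were transferred in DMSO 5 h after seeding; fluorescence was recorded at intervals up to 40 h.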
Test [18] can be described thus: qHTS assay to identify small molecule agonists of H2AX - cell viability counter screen (AID 1224847; calls by dose curve; also: nearly all actives have a fitted effect of over 30% in size; also: potency is read from the fitted curve at half-maximal effect). The method in brief: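 Compounds tested at 15 concentrations were incubated 3 hr at 37C with wild-type CHO-K1 cells; cellular ATP-based luminescence (CellTiter-Glo) indicated viability.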
Test [19] can be described thus: qHTS assay to identify small molecule agonists of the constitutive androstane receptor (CAR) signaling pathway - cell viability counter screen (AID 1224836). Also: nearly all actives have a fitted effect of over 45% in size. The method in brief:
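23 h treatment, 37 C, 5% CO2. Cell line: HepG2 stably expressing hCAR with a CYP2B6-2.2kb construct. Co-treatment: PK11195, 0.75 uM final. Read-out: CellTiter-Fluor fluorescence intensity.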
% is scaled to controls: 0 for no effect and ±100 for the full control effect.

Sequence of Luciferin 4-monooxygenase (Photinus pyralis) (P08659 whole entry, looked up): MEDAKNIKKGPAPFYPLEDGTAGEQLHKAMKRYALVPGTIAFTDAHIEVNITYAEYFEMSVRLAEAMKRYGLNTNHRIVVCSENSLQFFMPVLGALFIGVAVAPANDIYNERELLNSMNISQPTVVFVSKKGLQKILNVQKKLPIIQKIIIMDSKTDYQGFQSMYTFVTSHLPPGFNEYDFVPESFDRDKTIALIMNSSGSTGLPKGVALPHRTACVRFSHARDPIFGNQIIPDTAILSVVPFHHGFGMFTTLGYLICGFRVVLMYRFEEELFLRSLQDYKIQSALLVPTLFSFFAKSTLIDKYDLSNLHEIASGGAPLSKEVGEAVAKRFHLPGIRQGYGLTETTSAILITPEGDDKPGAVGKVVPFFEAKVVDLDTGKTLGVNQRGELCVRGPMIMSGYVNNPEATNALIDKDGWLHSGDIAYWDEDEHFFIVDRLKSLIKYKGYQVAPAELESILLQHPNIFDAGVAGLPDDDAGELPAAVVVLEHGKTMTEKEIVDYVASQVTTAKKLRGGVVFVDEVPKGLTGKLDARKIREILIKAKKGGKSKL
Sequence of Thyrotropin receptor (Homo sapiens) (P16473 whole entry, looked up): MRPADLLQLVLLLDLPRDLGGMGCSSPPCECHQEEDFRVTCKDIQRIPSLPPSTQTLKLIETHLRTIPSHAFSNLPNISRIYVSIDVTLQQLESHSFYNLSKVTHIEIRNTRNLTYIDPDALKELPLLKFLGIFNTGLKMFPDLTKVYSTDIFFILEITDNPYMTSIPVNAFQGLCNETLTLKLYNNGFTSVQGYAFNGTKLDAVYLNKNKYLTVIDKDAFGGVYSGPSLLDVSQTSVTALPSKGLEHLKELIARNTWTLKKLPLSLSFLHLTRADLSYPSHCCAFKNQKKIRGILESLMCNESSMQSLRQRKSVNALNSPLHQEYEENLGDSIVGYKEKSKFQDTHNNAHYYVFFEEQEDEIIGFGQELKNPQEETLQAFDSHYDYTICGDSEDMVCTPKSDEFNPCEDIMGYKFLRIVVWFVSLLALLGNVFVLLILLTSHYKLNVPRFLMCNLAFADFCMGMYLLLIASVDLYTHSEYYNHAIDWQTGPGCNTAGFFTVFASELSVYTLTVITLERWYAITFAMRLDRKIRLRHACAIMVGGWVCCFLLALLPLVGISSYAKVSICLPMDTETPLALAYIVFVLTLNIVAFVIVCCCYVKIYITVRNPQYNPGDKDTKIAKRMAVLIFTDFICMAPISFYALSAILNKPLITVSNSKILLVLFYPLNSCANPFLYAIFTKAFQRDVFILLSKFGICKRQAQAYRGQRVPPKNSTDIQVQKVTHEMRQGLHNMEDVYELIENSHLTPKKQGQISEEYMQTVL
Sequence of Nuclear receptor subfamily 1 group I member 3 (Homo sapiens) (Q14994 whole entry, looked up): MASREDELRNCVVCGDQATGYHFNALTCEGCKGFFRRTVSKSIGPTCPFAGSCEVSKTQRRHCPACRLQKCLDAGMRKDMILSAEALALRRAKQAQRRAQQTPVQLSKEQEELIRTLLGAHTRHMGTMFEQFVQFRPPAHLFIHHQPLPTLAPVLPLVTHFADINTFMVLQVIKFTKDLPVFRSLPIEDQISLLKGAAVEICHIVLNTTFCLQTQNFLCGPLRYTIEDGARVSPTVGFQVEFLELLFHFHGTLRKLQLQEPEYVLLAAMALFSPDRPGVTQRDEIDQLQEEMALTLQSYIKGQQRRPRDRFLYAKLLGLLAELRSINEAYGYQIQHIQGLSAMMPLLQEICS

Turning to `CCCC[N+](=O)[O-]`, the Potency result in test [1], in test [2], in test [3], in test [4], in test [5] and in test [6] was “inactive” each time. The Potency entry in [7], in test [8], in test [9], in test [10], in [13] and in [15] was “inactive” in each case. Moreover, in test [16], the Potency result was “inactive”. Moreover, the outcome in [11], in test [12] and in [17] was inactive. Besides, the activity change, positive = activation in test [14] is -0.684% (inactive).

Consider `ClCC1CO1` (stereo unspecified), for which the Potency entry in test [1], in test [2], in [3], in test [4], in test [5] and in [6] was “inactive” throughout. Moreover, the Potency result in test [7], in test [8], in test [9], in [10], in [18] and in [13] was “inactive” in each case. Besides, in [15], the Potency entry is “inactive”. The outcome in test [11], in test [12] and in test [17] was inactive. Besides, the activity change, positive = activation in [14] is -2.49% (inactive).

Turning to `ClC1=C(Cl)C2(Cl)C(CBr)CC1(Cl)C2(Cl)Cl` (stereo unspecified), the Potency entry in [1], in test [2], in test [19], in test [3], in test [6] and in test [10] was “inactive” throughout. The Potency result in test [15] is “inactive”. The Potency was 4.33 µM (active) and 10.6 µM (active) in [9]; 113 µM (active) and inactive in [18]. The molecule was classed as inactive in [11], in test [12] and in test [17].

On to `CC(=NC#N)N(C)Cc1ccc(Cl)nc1`, for which the Potency result in test [1], in test [2], in test [19], in test [3], in test [6] and in test [9] was “inactive” throughout. Further, the Potency entry in test [10], in test [18] and in [15] was “inactive” throughout. The call in [11], in test [12] and in test [17] was inactive.

Consider `CCOC1Oc2ccc(OS(C)(=O)=O)cc2C1(C)C` (stereo unspecified), for which the Potency entry in test [1], in test [2], in test [3], in test [4], in test [6] and in test [9] was “inactive” throughout. Moreover, the Potency result in test [10], in test [18] and in test [15] was “inactive” each time. Moreover, the Potency in [5] was 30.4 µM (active). Also, the molecule was classed as inactive in [11], in [12] and in test [17].

In the case of `CC(O)CCl` (stereo unspecified), the Potency entry in [1], in test [2], in [3], in [4], in test [5] and in [6] was “inactive” throughout. Further, the Potency result in test [9], in test [10], in test [18], in test [15] and in test [16] was “inactive” each time. In addition, the outcome in [11] and in test [17] was inactive.

On to `CCC1(c2ccccc2)CCC(=O)NC1=O` (stereo unspecified), for which the Potency entry in test [1], in test [2], in test [19], in test [3], in [6] and in test [9] was “inactive” each time. For the same molecule, the Potency result in test [10], in test [18], in test [15] and in [16] was “inactive” throughout. Besides, the call in test [11], in [12] and in test [17] was inactive.

`O=C1CCCCC1Cl` (stereo unspecified): the Potency entry in test [1], in test [2], in test [19], in test [3], in test [6] and in test [9] was “inactive” each time. Moreover, the Potency entry in [10], in [18] and in test [15] was “inactive” throughout. The outcome in test [11], in test [12] and in test [17] was inactive.

As for `C=C(Cl)CCl`, the Potency entry in [1], in test [2], in [19], in test [3], in test [6] and in test [9] was “inactive” each time. For the same molecule, the Potency entry in test [10], in [15] and in test [16] was “inactive” throughout. Further, the molecule was called inactive in test [11] and in test [17].

On to `C=CC1(C)OC(=O)N(c2cc(Cl)cc(Cl)c2)C1=O` (stereo unspecified), for which the Potency entry in test [1], in test [2], in [19], in test [3], in [6] and in [10] was “inactive” throughout. Also, the Potency entry in test [15] and in test [16] was “inactive” throughout. Moreover, the outcome in test [11], in [12] and in test [17] was inactive.
